Assay outcomes deposited in PubChem by several laboratories.
The list is not random: actives were taken first. Their share in the collection is about 21%.
CYP2C9 act = activators of human CYP2C9; P11712; recombinant CYP2C9, luciferin-H conversion, luminescence; stronger effect = higher value; factor 1 = untreated enzyme, 0 = blocked; activation factor at 5 µM; 96,000 compounds, 1.4% hits;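 active = activation factor of 2 or more for CYP2C9 at a 5 µM dose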;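 note: 0 = sulfaphenazole-blocked wells and 1 = vehicle-only wells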
Target sequence (P11712 whole entry, looked up): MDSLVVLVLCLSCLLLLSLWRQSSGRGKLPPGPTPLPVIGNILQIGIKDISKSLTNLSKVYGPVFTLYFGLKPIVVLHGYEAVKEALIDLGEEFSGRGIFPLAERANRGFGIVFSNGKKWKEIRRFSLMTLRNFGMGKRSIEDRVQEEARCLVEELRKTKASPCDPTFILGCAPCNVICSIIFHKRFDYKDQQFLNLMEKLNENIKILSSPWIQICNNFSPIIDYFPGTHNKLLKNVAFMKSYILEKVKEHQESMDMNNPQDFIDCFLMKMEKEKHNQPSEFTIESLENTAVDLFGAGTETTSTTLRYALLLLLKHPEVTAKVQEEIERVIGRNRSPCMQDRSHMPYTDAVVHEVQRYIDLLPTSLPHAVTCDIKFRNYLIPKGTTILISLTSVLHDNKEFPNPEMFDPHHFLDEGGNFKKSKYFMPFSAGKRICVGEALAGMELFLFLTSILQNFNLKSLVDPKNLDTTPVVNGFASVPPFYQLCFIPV
MRP-1 activ = MRP-1 activation. viability increase, % at 10 µM. H69AR cells + doxorubicin, viability rescue, CellTiter-Glo. 140,000 compounds, 0.61% hits;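 active = viability gain under doxorubicin at or above a set limit, the compound median plus 3 SD, cut at about 4.7% in these data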;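 note: MRP-1 overexpressing cells given doxorubicin 25 µM after compound pretreatment; 18-22 h compound pretreatment then 72 h with doxorubicin before readout; 0% = doxorubicin-only wells and 100% = vehicle-treated cells without doxorubicin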
CYP2C19 inhib = inhibitors of human CYP2C19; P33261; CYP2C19 Supersomes, luciferin-H EGE luminescence, 30 min; inhibition, % at 5 µM; 96,000 compounds, 21% hits; AID 778;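 active = CYP2C19 inhibition above a set limit at 5 µM in the primary screen, cut at about 50% in these data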;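 note: plate controls were negative control wells for no effect and 2.5 mM tranylcypromine positive control for full effect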
CYP2C9 inhib = human CYP2C9 inhibition | P11712 | CYP2C9 Supersomes, luciferin-H conversion, luminescence | inhibition, % at 5 µM | 96,000 compounds, 20% hits | AID 777;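 active = blocking of liver enzyme CYP2C9 beyond about 50% at 5 µM, limit read from the data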
CYP2C19 act = increases human CYP2C19 enzyme activity; recombinant CYP2C19, luciferin-H EGE luminescence; stronger effect = higher value; 0 = fully inhibited enzyme, 1 = untreated enzyme; activation factor at 5 µM; 96,000 tested, under 10 active; AID 1025;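 active = activation factor of at least 2 at 5 µM in the primary screen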;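 note: 0 = wells with 2.5 mM tranylcypromine and 1 = vehicle-only wells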
MRP resist rev = compounds reversing MRP-mediated drug resistance; H69AR cells + 2 uM doxorubicin, CellTiter-Glo, 72 h; differential viability (reversal), % at 10 µM; 85,000 compounds, 0.04% hits; AID 602;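 active = viability drop by adding the cancer drug above about 55%, with treated viability meeting a 40% cutoff, limit read from the data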;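 note: viability without doxorubicin minus viability with 2 µM doxorubicin for each compound; larger differential means the compound sensitizes cells more to doxorubicin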
* hit, by the source's call; x = no result shown.

SMILES | CYP2C9 act | MRP-1 activ | CYP2C19 inhib | CYP2C9 inhib | CYP2C19 act | MRP resist rev
O=C(O)C1CCCN1S(=O)(=O)c1cc(Cl)ccc1Cl (stereo unspecified) | 2.2* | 0 | 5 | -116 | 0.9 | -10
CCCCCCN1C=CC(=C/C=C(\C#N)C(=O)OCC)C=C1 | 0.4 | -2 | 28 | 60* | 0.7 | 41
CCOC(=O)CNC(c1ccccc1)c1cc(Br)ccc1NC(=O)CCN1CCOCC1 (stereo unspecified) | x | -5 | x | x | x | x
O=C(/C=C/c1ccc(OC2CSC2)cc1)c1ccccc1 | 0.6 | -5 | 61* | 40 | 0.4 | x
CCCCOc1ccccc1C1C(C(=O)OC)=C(C)N(C)C(C)=C1C(=O)OC | x | -2 | x | x | x | 21
c1ccc(-n2cnnc2SCc2nc3ccccc3s2)cc1 | 0.9 | -1 | 39 | 12 | 0.6 | -5
OC(CN1CCCCC1)Cn1c(C(F)(F)F)nc2ccccc21 (stereo unspecified) | 1.1 | 1 | -2 | -12 | 1 | 8
CCOC(=O)C1CCN(S(=O)(=O)c2cc(Br)cc3c2N(C(=O)C2CC2)CC3)CC1 | 0.6 | -2 | 60* | 35 | 0.4 | 8
CCN(CCNC(=O)CN(C)S(=O)(=O)c1cccc2nsnc12)c1ccccc1 | 0.4 | -2 | 89* | 59* | 0.1 | 1
Cc1ccc(Cl)cc1N1CCN(C(c2cccnc2)c2nnnn2C2CCCCC2)CC1 (stereo unspecified) | 0.1 | -2 | 98* | 93* | 0 | -21
COc1ccc(S(=O)(=O)N(C)CC(=O)Nc2ccccc2OC)cc1C | 1.3 | 0 | 93* | -29 | 0.1 | 25
CCOC(=O)C1(CC/C(C)=N\NC(N)=O)CC(C)(C)OC1=O (stereo unspecified) | x | -1 | x | x | x | x
CCCn1c(=O)c2ccccc2n2c(SCc3nnc(-c4ccccc4Br)o3)nnc12 | 0.4 | -2 | 70* | 58* | 0.3 | 19
CNc1cccccc1=S | 0.9 | -1 | 0 | 11 | 1 | -2
CN(C)c1cccc(NC(=O)CCc2ccccc2)c1 | 0.7 | -1 | 95* | 34 | 0 | 7
Cc1cc(-c2csc(N)n2)c(C)n1CCC(C)C | 0.2 | -1 | 95* | 81* | 0 | 6
O=S(=O)(c1ccc2ccccc2c1)N1CCCOC1 | 3.5* | 1 | 49 | -254 | 0.5 | 7
CCOC(=O)c1c(CC(C)C)csc1NC(=O)CCl | 0.4 | -8 | 22 | 62* | 0.8 | x
CCc1noc(C)c1C(=O)Nc1nc(-c2ccc(Cl)cc2Cl)c(C)s1 | 0.5 | 0 | 10 | 49 | 0.9 | x
CCn1c2ccccc2c2cc(NC(=O)CSc3nnc(-c4ccccc4)o3)ccc21 | 0.2 | -2 | 95* | 78* | 0.1 | x
COC(=O)CC1COc2ccccc2N1C(=O)c1cccc(Cl)c1 (stereo unspecified) | 0.5 | -3 | 63* | 46 | 0.4 | x
Cc1ccn2c(NC(=O)C(C)(C)Oc3ccc(Cl)cc3)c(-c3cccs3)nc2c1 | x | 0 | x | x | x | x
CCNS(=O)(=O)c1ccc(C)c(-n2cnnn2)c1C | x | -3 | x | x | x | 14
COCc1cc(C)nc(OCC(=O)N/N=C/c2ccc(-c3cc([N+](=O)[O-])ccc3C)o2)c1C#N | 1 | 4.7* | 11 | 2 | 0.9 | x
O=C(N/N=C/c1ccc2c(c1)OCO2)c1cc(-c2ccccc2)nc2ccccc12 | x | -4 | x | x | x | x
SMILES | CYP2C9 act | MRP-1 activ | CYP2C19 inhib | CYP2C9 inhib | CYP2C19 act | MRP resist rev
CCn1ncc(Br)c1C(=O)Nc1ccc(F)c([N+](=O)[O-])c1 | x | -3 | x | x | x | x
Cc1cc(NCc2ccccn2)nc2ccccc12 | 3* | -3 | 56* | -197 | 0.4 | -3
COC(=O)Cc1cc(=O)n2[nH]c(SC)nc2n1 | 0.4 | -2 | 22 | 64* | 0.8 | 11
CCCC(=O)NC(Nc1ccc(S(=O)(=O)Nc2ncccn2)cc1)(C(=O)OCC)C(F)(F)F (stereo unspecified) | 0.9 | -3 | -3 | 14 | 1 | -11
Cc1cccc(Nc2nnc(SCC(=O)c3ccc(Br)s3)s2)c1C | x | -2 | x | x | x | x
COCCCNC(=O)CN(c1ccc(OC)cc1)S(=O)(=O)c1ccc(NC(C)=O)cc1 | 0.6 | 0 | 40 | 36 | 0.6 | x
COc1cc(CN(C(=S)NCC(=O)NC2CC2)C2CCCC2)cc(OC)c1OC | x | -2 | x | x | x | x
O=S(=O)(Nc1cc(Cl)ccc1N1CCCCC1)c1cccs1 | 0.5 | 0 | 82* | 53* | 0.2 | 9
COc1ccc(C2C=C(c3ccc(C)c(C)c3)Nc3ncnn32)c(OC)c1OC (stereo unspecified) | 0.1 | -4 | 96* | 92* | 0 | -45
CCOC(=O)Nc1cccc(OCC(=O)Nc2ccccc2OCC)c1 | 1.3 | -2 | 88* | -33 | 0.1 | x
COc1ccc(C2=Nn3c(nnc3-c3ccc(OC)cc3)SC2)cc1 | 0.5 | -1 | 22 | 52* | 0.8 | -35
O=CN(Cc1ccco1)C1(C(=O)NC2CCCCC2)CCCCC1 | 1.1 | -3 | 13 | -10 | 0.9 | -2
CCn1c(=O)cc(SCC(=O)Nc2cc(OC)c(OC)c(OC)c2)c2ccccc21 | 2.9* | -2 | 77* | -188 | 0.2 | 7
O=C(COc1ccc(Cl)cc1Cl)N1CCCN(C(=O)COc2ccc(Cl)cc2Cl)CC1 | 1.5 | -3 | 37 | -48 | 0.6 | x
CC(Sc1nnnn1C)C(=O)Nc1ccc(Oc2ccccc2)cc1 (stereo unspecified) | 0.5 | 3 | 63* | 46 | 0.4 | 7
CC(=O)NC(c1cccc([N+](=O)[O-])c1)c1c(OC(C)=O)ccc2ccccc12 (stereo unspecified) | x | -4 | x | x | x | 14
O=C(O)C(Cc1ccccc1)N1C(=O)/C(=C/c2cccc3ccccc23)SC1=S (stereo unspecified) | 0.3 | -1 | 12 | 72* | 0.9 | x
COc1ccccc1-n1c(CCn2nc(C)c(Br)c2C)n[nH]c1=S | x | -1 | x | x | x | x
CC1(C)CC(=O)C2=C(C1)NC(SCC(=O)Nc1ccccc1)=C(C#N)C2c1ccco1 (stereo unspecified) | 0 | -6 | 96* | 95* | 0 | 19
COc1ccc(-c2cc(C3CCN(c4ccc(C(C)=O)cc4[N+](=O)[O-])CC3)[nH]n2)cc1 | 0.3 | -2 | 84* | 65* | 0.2 | x
COc1cc(C(=O)CCN2CCC(c3ccccc3)C2)cc(OC)c1OC (stereo unspecified) | x | -2 | x | x | x | x
Cc1nc2c(C)cccn2c1/C(O)=C1\C(=O)C(=O)N(CCN2CCOCC2)C1c1cccs1 (stereo unspecified) | 0.9 | 0 | 32 | 6 | 0.7 | 5
COc1c(F)c(F)c(C(=O)Nc2ccccc2N2CCN(C(=O)C(C)C)CC2)c(F)c1F | 0.2 | -3 | 61* | 78* | 0.4 | 10
COCCNC(=O)CN(c1ccc(C)cc1)S(=O)(=O)c1ccccc1 | 1.1 | -1 | 12 | -11 | 0.9 | -4
O=C(CNc1ccccc1)Nc1ccc(F)cc1 | 0.8 | -4 | 56* | 24 | 0.4 | 8
